# In PubChem BioAssay:
# Activity calls are given as the source filed them.
# Experiments:
# [1] = tested on: XIP peptide (Xip251-270) binding; assay: small-molecule binders of XIP peptide, primary screen, biochemical, small-molecule microarray, fluorescence 635/667 nm, 0.1 µg/mL protein (AID 1182); settings: fluorescent protein binding, 635 nm, higher = more signal, called active from +8 up or from −8 down
# [2] = tested on: XIP peptide (Xip251-270); assay: small-molecule binders of XIP peptide, primary screen, biochemical, small-molecule microarray, fluorescence 635/667 nm, 0.5 µg/mL protein (AID 1183); settings: small-molecule microarray binding, fluorescence 635 nm; higher = more signal
# [3] = Plasmodium falciparum growth inhibition, primary screen, strain 3D7, DAPI fluorescence, 100 nL (AID 1184);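 further: parasites grown inside human red blood cells in medium with human serum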; settings: P. falciparum 3D7 growth, 3 d, higher = more signal
# [4] = molecular target: Homeobox protein Hox-A13 (Mus musculus) (UniProt Q62424); assay: inhibitors of HoxA13-DNA binding, primary screen, biochemical, fluorescence polarization, labeled oligonucleotide (AID 1185); settings: 15 min, higher = more signal, called active from +8 up or from −8 down
# Sequence of Homeobox protein Hox-A13 (Mus musculus) (Q62424 whole entry, looked up): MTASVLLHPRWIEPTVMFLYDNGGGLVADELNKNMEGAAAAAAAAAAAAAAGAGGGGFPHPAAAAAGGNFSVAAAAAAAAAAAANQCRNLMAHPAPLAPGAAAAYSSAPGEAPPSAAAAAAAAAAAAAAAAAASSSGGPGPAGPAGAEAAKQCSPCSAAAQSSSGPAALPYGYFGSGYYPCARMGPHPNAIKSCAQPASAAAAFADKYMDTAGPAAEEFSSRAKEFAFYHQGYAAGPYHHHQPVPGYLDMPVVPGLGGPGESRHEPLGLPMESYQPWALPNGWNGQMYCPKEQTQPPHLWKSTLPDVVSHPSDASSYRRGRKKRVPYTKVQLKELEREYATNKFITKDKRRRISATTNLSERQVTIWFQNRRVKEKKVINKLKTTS
Structure (SMILES),composite z-score [1],composite z-score [2],z-score [3],z-score [4]
COC(=O)[C@@H]1CC[C@H](C)[C@@H](c2ccc(C)cc2)N1C(=O)c1ccc(C=NO[C@H](C)c2cn([C@@H]3COC[C@H]3O)nn2)cc1,0.604 (inactive),0.78,-0.214,-6.19 (inactive)
COc1ccc(O[C@H]2C=C[C@@H](c3ccccc3)O[C@@H]2COC(=O)CCC(C)=NO[C@@H]2O[C@H](COC(C)=O)[C@@H](OC(C)=O)[C@H](OC(C)=O)[C@H]2OC(C)=O)cc1,0.427 (inactive),0.495,-0.0102,-4.34 (inactive)
C[C@@H](c1ccccc1)N1C(=O)[C@H]2[C@H]3[C@H](O)[C@H](O)CC(=NO[C@@H]4O[C@H](CO)[C@@H](O)[C@H](O)[C@H]4O)[C@H]3CC[C@H]2C1=O,-0.0033 (inactive),0.216,-0.648,-0.285 (inactive)
Cc1ccc(S(=O)(=O)OC[C@H]2CN3[C@H](c4ccc(Br)cc4)[C@@H](C)CC[C@H]3C(=O)O2)cc1,0.225 (inactive),0.564,0.565,-5.13 (inactive)
C=C(C)C(=O)OCC1CN2[C@@H](CC[C@@H](C)[C@@H]2c2ccc(Br)cc2)C(=O)O1 (stereo partly specified),-0.0135 (inactive),0.446,-0.19,-1.71 (inactive)
COC(=O)[C@H](C)NC(=O)CCC1CC(OC(=O)NCCc2ccc(F)cc2)CC2(CCCC(COC(=O)NCc3cccc(C(F)(F)F)c3)O2)O1 (stereo partly specified),0.64 (inactive),0.517,-0.506,-6.12 (inactive)
COC(=O)CC=C[C@@H](C)[C@@H](C=NOC[C@H]1O[C@H](c2ccccc2)C=C[C@@H]1Oc1ccc(OC)cc1)NS(=O)(=O)c1ccc(C)cc1,-0.0195 (inactive),-0.827,-0.683,-2.52 (inactive)
O=C1C[C@@H](O)[C@@H](O)[C@@H]2[C@@H]3C(=O)N(Cc4ccc5c(c4)OCO5)C(=O)[C@@H]3CC[C@H]12,0.245 (inactive),0.0056,1.57,-0.523 (inactive)
CC(CCN1CCCc2nc(C)c(C)cc21)=NO[C@@H](C)c1cc(-c2c(C)cc(C)cc2C)no1,0.268 (inactive),0.567,-1.36,-3.46 (inactive)
COc1ccc(O[C@H]2C=C[C@@H](c3ccccc3)O[C@@H]2COC(=O)CCC(C)=NOC(C)CN2CCCc3nc(C)c(C)cc32)cc1 (stereo partly specified),0.53 (inactive),0.552,-1.95,-5.13 (inactive)
CC(C)CON=C1C[C@@H](O)[C@@H](O)[C@@H]2[C@@H]3C(=O)N(Cc4ccc5c(c4)OCO5)C(=O)[C@@H]3CC[C@H]12,0.798 (inactive),0.202,-0.613,-3.41 (inactive)
CON=C[C@@H](C)[C@H](OCc1ccccc1)C(C)C,-0.372 (inactive),-0.647,-1.11,3.84 (inactive)
CO[C@H]1COC(=O)[C@@H](C)COC(=O)[C@@H](OCc2ccccc2)C=C[C@@H]1C,0.224 (inactive),0.204,-0.66,-0.618 (inactive)
CCOC(=O)[C@H](Cc1ccccc1)NC(=O)CCC1CC(OC(=O)NCCc2ccc(F)cc2)CC2(CCCC(COC(=O)NCCOC)O2)O1 (stereo partly specified),1.99 (inactive),0.0681,-0.218,-6.28 (inactive)
C#CCCCON=C1[C@H]2CCn3c(=O)n(-c4ccccc4)c(=O)n3[C@H]2[C@H](O)[C@@H]2O[C@H]12,0.245 (inactive),0.193,-1.19,0.241 (inactive)
O=C1[C@H]2[C@H]3[C@H](O)[C@H](O)CC(=NOC[C@@H](O)COCc4ccco4)[C@@H]3CC[C@H]2C(=O)N1C[C@@H]1CCCO1,0.0071 (inactive),0.791,0.965,0.515 (inactive)
CC(C)=CCCC(C)=CCON=C1C[C@@H](O)[C@@H](O)[C@@H]2[C@@H]3C(=O)N(Cc4ccccc4)C(=O)[C@@H]3CC[C@@H]12,0.146 (inactive),0.703,0.83,-0.241 (inactive)
O=C1[C@H]2[C@H]3[C@H](O)[C@H](O)CC(=NOCc4ccccc4)[C@H]3CC[C@H]2C(=O)N1Cc1ccc2c(c1)OCO2,-0.4 (inactive),-0.267,-0.437,-3.74 (inactive)
C=CC[C@@H]1C=C[C@H](ON=C(C)CCC(=O)OC[C@H]2O[C@H](c3ccccc3)C=C[C@@H]2Oc2ccc(OC)cc2)[C@@H](CO)O1,0.0195 (inactive),0.595,0.298,-5.41 (inactive)
